Reference: PubChem BioAssay (NCATS)
Several values for one entry are separate records, joined by “and”; a condition that tells them apart may be missing. Identical values can stand only once. Inconclusive results are not listed. Activity calls are given as the source filed them. The call rests on the fitted dose curve; in most records, active means well fitted curve in the direction sought with a large enough effect; inconclusive means small, poorly fitted or top-dose-only effect, or another doubt; inactive means no such curve, though single readings can be large; an effect the other way counts as inactive or inconclusive.

Experiments:
CRL-7250 [1] = assay: Cytotoxic Profiling of Annotated Libraries Using Quantitative High-Throughput Screening (AID 1296008); conditions: Five cell lines viability, CellTiter-Glo ATP luminescence, 48-72 h; max response: stronger effect = lower value; further: nearly all actives have a fitted effect of over 60% in size; on max response: on the % scale 0 is the no-effect control and ±100 the full control effect
In short: (§1)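 Cells exposed to compounds for 48 or 72 hr at 37 degrees Celsius. Viability read as ATP-coupled luminescence with CellTiter-Glo after 10 min at room temperature.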

HEK293 = assay: as above; conditions: Five cell lines viability, CellTiter-Glo ATP luminescence, 48-72 h; max response: stronger effect = lower value
In short: as §1

HaCat [2] = assay: as above; conditions: Five cell lines viability, CellTiter-Glo ATP luminescence, 48-72 h; max response: stronger effect = lower value
In short: as §1

KB-3-1 = assay: as above; conditions: Five cell lines viability, CellTiter-Glo ATP luminescence, 48-72 h; max response: stronger effect = lower value
In short: as §1

NIH3T3 [3] = assay: as above; conditions: Five cell lines viability, CellTiter-Glo ATP luminescence, 48-72 h; max response: stronger effect = lower value
In short: as §1

CRL-7250 [4] = assay: qHTS assay to identify novel small-molecules to repurpose for Merkel cell carcinoma treatment (AID 1296009); conditions: MCC and control cell lines, CellTiter-Glo viability, 72 h; at 44.8 µM (top of the series) unless noted; further: nearly all actives have a fitted effect of over 60% in size
In short: (§2)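 Cells were incubated with compound for 72 hr at 37 degree celsius before CellTiter-Glo addition. Luminescence was normalized with no-cell wells as full cytotoxicity and DMSO as baseline.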

HACAT [5] = assay: as above; conditions: MCC and control cell lines, CellTiter-Glo viability, 72 h; at 44.8 µM (top of the series) unless noted
In short: as §2

MCC-13 = assay: as above; conditions: MCC and control cell lines, CellTiter-Glo viability, 72 h; series mostly up to 46 µM
In short: as §2

MKL-1 = assay: as above; conditions: MCC and control cell lines, CellTiter-Glo viability, 72 h; series mostly up to 46 µM
In short: as §2

MKL-2 = assay: as above; conditions: MCC and control cell lines, CellTiter-Glo viability, 72 h; series mostly up to 46 µM
In short: as §2

NIH3T3 [6] = assay: as above; conditions: MCC and control cell lines, CellTiter-Glo viability, 72 h; at 44.8 µM (top of the series) unless noted
In short: as §2

UISO = assay: as above; conditions: MCC and control cell lines, CellTiter-Glo viability, 72 h; series mostly up to 46 µM
In short: as §2

WaGa = assay: as above; conditions: MCC and control cell lines, CellTiter-Glo viability, 72 h; series mostly up to 46 µM
In short: as §2

MCC-26 = assay: as above; conditions: MCC and control cell lines, CellTiter-Glo viability, 72 h; series mostly up to 46 µM
In short: as §2

C33A = assay: Primary qHTS to identify gynecologic anti-cancer compounds using libraries of approved drugs and bioactive compounds (AID 1345084); conditions: Gynecologic cancer cell panel viability, ATPlite luminescence, 48 h; series mostly up to 57.5 µM; further: nearly all actives have a fitted effect of over 55% in size
In short: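 Five-concentration response, 48 h; readout is ATP-driven luciferase luminescence.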

TAB113 = assay: qHTS profiling for inhibitors of Plasmodium falciparum proliferation (AID 504749); further: nearly all actives have a fitted effect of over 60% in size; conditions: P. falciparum in erythrocytes, SYBR Green DNA, 72 h; series mostly up to 28.7 µM
In short: (§3)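 Readout was DNA-dye fluorescence from lysed cultures, ex 485/em 535 nm. Parasitized red cells had grown 72 h with compound; data scaled between 0.29 uM artemisinin and DMSO wells and corrected using vehicle-only plates.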

W2 = assay: as above; conditions: P. falciparum in erythrocytes, SYBR Green DNA, 72 h; series mostly up to 28.7 µM
In short: as §3

TAB109 = assay: as above; conditions: P. falciparum in erythrocytes, SYBR Green DNA, 72 h; series mostly up to 28.7 µM
In short: as §3

TAB165 = assay: as above; conditions: P. falciparum in erythrocytes, SYBR Green DNA, 72 h; series mostly up to 28.7 µM
In short: as §3

HEK293T = assay: qHTS assay to identify novel small-molecules to repurpose for Merkel cell carcinoma treatment (AID 1296009); conditions: MCC and control cell lines, CellTiter-Glo viability, 72 h; at 44.8 µM (top of the series) unless noted; further: nearly all actives have a fitted effect of over 60% in size
In short: as §2
Potency means the concentration at half of the fitted maximal effect.

CCN1C[C@]2(OC(=O)c3ccccc3NC(C)=O)CC[C@H](OC)[C@@]34[C@H]5CC6[C@@H](OC)C[C@](O)(C(C[C@@H]23)[C@@H]14)[C@@]5(O)[C@@H]6OC
inactive: outcome (CRL-7250 [1]) | max response (HEK293) -8.41% | outcome (HaCat [2]) | outcome (KB-3-1) | outcome (NIH3T3 [3]) | outcome (CRL-7250 [4]) | outcome (HACAT [5]) | Potency (MCC-13) | Potency (MKL-1) | Potency (MKL-2) | outcome (NIH3T3 [6]) | Potency (UISO) | Potency (WaGa)

C[C@@H]1CC[C@H]2[C@@H](C)C(=O)O[C@@H]3O[C@@]4(C)CC[C@H]1[C@]32OO4
inactive: max response (CRL-7250 [1]) -21.1% | max response (HaCat [2]) -10.9% | max response (KB-3-1) -6.88% | max response (NIH3T3 [3]) -12.8% | Potency (MCC-13) | Potency (MCC-26) | Potency (MKL-1) | Potency (MKL-2)
active: Potency (HEK293) 1660 nM

CCCCCC[C@H]1C(=O)O[C@H](C)[C@H](NC(=O)c2cccc(NC=O)c2O)C(=O)O[C@@H](C)[C@@H]1OC(=O)CC(C)C
inactive: max response (HaCat [2]) -16%
active: Potency (CRL-7250 [1]) 1.48 µM | Potency (HEK293) 469 nM | Potency (MKL-2) 4690 nM

CC(C)NCC(O)c1ccc([N+](=O)[O-])cc1 (stereo not given)
inactive: max response (CRL-7250 [1]) -2.22% | max response (HEK293) -8.6% | max response (HaCat [2]) -38.9% | max response (KB-3-1) -11.6% | max response (NIH3T3 [3]) -0.143% | Potency (MCC-13) | Potency (MKL-1) | Potency (MKL-2) | Potency (UISO) | Potency (WaGa) | Potency (C33A)

Nc1ccc(Cl)cc1
inactive: max response (CRL-7250 [1]) -5.83% | max response (HEK293) 4.83% | max response (HaCat [2]) -11.6% | max response (KB-3-1) -17.1% | max response (NIH3T3 [3]) 2.51% | Potency (MCC-13) | Potency (MCC-26) | Potency (MKL-1) | Potency (MKL-2) | Potency (UISO) | Potency (WaGa) | Potency (C33A)

CCCCCCCCCCCCCCCC[N+](C)(C)C
active: Potency (TAB113) 8910 nM | Potency (W2) 6750 nM | Potency (CRL-7250 [1]) 6.68 µM | Potency (HEK293) 5960 nM | Potency (HaCat [2]) 2110 nM | Potency (NIH3T3 [3]) 21.1 µM | Potency (MKL-1) 944 nM | Potency (MKL-2) 750 nM | Potency (WaGa) 2370 nM

O=C(N[C@@H](COc1ccc2[nH]c(=O)[nH]c2c1)c1ccccc1)c1cccn(Cc2ccc(F)c(F)c2)c1=O
inactive: max response (CRL-7250 [1]) -47.2% | max response (HEK293) -35.2% and -9.78% | max response (HaCat [2]) -18% | max response (KB-3-1) -0.47% | max response (NIH3T3 [3]) -25.3% | Potency (MCC-13) | Potency (MCC-26) | Potency (MKL-1) | Potency (MKL-2) | Potency (UISO) | Potency (WaGa) | Potency (C33A)

Cc1ccc(Cl)c(O)c1
inactive: Potency (TAB109) | Potency (TAB113) | Potency (TAB165) | Potency (W2) | max response (CRL-7250 [1]) 3.13% | max response (HEK293) -16.6% | max response (HaCat [2]) -3.88% | max response (KB-3-1) -1.89% | outcome (NIH3T3 [3]) | Potency (MCC-13) | Potency (MCC-26) | Potency (MKL-1) | Potency (MKL-2) | outcome (NIH3T3 [6]) | Potency (UISO) | Potency (WaGa) | Potency (C33A)

CC(=O)NCCc1c[nH]c2ccccc12
inactive: max response (CRL-7250 [1]) -10.8% | max response (HEK293) -1.55% | outcome (HaCat [2]) | outcome (KB-3-1) | outcome (NIH3T3 [3]) | outcome (HACAT [5]) inactive [at 92 µM] | outcome (NIH3T3 [6]) inactive [at 92 µM] | Potency (C33A)

O=S(=O)(O)C(F)(F)C(F)(F)C(F)(F)C(F)(F)F
inactive: max response (CRL-7250 [1]) -7.36% | outcome (HEK293) | max response (HaCat [2]) 2.96% | max response (KB-3-1) -15.1% | outcome (NIH3T3 [3]) | outcome (HEK293T) inactive [at 92 µM] | Potency (MCC-13) | Potency (MCC-26) | Potency (MKL-1) | Potency (MKL-2) | outcome (NIH3T3 [6]) inactive [at 92 µM] | Potency (UISO) | Potency (WaGa) | Potency (C33A)

C[C@]12CC[C@@H]3[C@@H](CCC4=CC(=O)CC[C@@H]43)[C@@H]1CC[C@@H]2OC(=O)CCc1ccccc1
inactive: max response (CRL-7250 [1]) 1.37% | outcome (HEK293) | max response (HaCat [2]) -22.8% | max response (NIH3T3 [3]) -6.38% | outcome (HEK293T) | Potency (MCC-13) | Potency (MCC-26) | Potency (MKL-1) | Potency (MKL-2) | Potency (UISO) | Potency (WaGa)

Cc1[nH]nc2ccc(-c3cncc(OC[C@@H](N)Cc4c[nH]c5ccccc45)c3)cc12
active: Potency (CRL-7250 [1]) 935 nM and 2.06 µM | Potency (HEK293) 132 nM and 103 nM | Potency (HaCat [2]) 1180 nM | Potency (KB-3-1) 146 nM | Potency (NIH3T3 [3]) 1.66 µM and 1.64 µM | Potency (MCC-13) 2350 nM | Potency (MCC-26) 3720 nM | Potency (MKL-2) 3720 nM | Potency (UISO) 235 nM | Potency (WaGa) 833 nM | Potency (C33A) 316 nM

CC(C)[C@]12O[C@@H]1[C@@H]1O[C@]13[C@]1(O[C@H]1C[C@@H]1C4=C(CC[C@@]13C)C(=O)OC4)[C@H]2O
inactive: max response (CRL-7250 [1]) -124% | max response (HEK293) -111% | max response (HaCat [2]) -144% | max response (NIH3T3 [3]) -117% | Potency (MCC-13) | Potency (MCC-26) | Potency (MKL-1) | Potency (MKL-2) | Potency (UISO) | Potency (WaGa)
active: Potency (KB-3-1) 1 nM

CC(C)[C@]12O[C@H]1[C@@H]1O[C@]13[C@]1(O[C@H]1C[C@H]1C4=C(CC[C@@]13C)C(=O)OC4)[C@@H]2O
active: Potency (CRL-7250 [1]) 0.082 µM | Potency (HEK293) 7.3 nM | Potency (HaCat [2]) 130 nM | Potency (KB-3-1) 65.1 nM | Potency (NIH3T3 [3]) 0.092 µM | Potency (C33A) 708 nM

C[C@@]12OC(=O)[C@]1([C@@H](O)[C@@H]1C=CCCC1)NC(=O)[C@H]2CCCl
active: Potency (CRL-7250 [1]) 0.209 µM | Potency (HEK293) 74.3 nM | Potency (HaCat [2]) 16600 nM | Potency (KB-3-1) 418 nM | Potency (MCC-13) 3320 nM | Potency (MCC-26) 833 nM | Potency (MKL-1) 1180 nM | Potency (MKL-2) 526 nM | Potency (UISO) 1480 nM | Potency (WaGa) 662 nM

NC1CC1c1ccccc1 (stereo not given)
inactive: max response (CRL-7250 [1]) -3.17% | outcome (HEK293) | max response (HaCat [2]) -2.49% | max response (KB-3-1) 5.36% | max response (NIH3T3 [3]) -3.94% | outcome (HEK293T) | Potency (MCC-13) | Potency (MCC-26) | Potency (MKL-1) | Potency (MKL-2) | Potency (UISO) | Potency (WaGa)
